# This is one part of a sample in which hits are shown more often than they occur.
# Sa growth 42C – inhibitors of Staphylococcus aureus growth at 42 °C. S. aureus RN4220 growth, OD600, 20 h; stronger effect = lower value. relative growth, % (test concentration not listed). 0.53% of 170,000 active;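 active = relative growth at most 50% at the other temperature and 20+ points below 30 °C, or under 10% at both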
# Sa helicase inh – S. aureus DNA helicase inhibition; 0.05% of 120,000 active; inhibition, % (test concentration not listed); purified S. aureus helicase, fluorescence unwinding assay; AID 485395; in the data active = inhibition above about 25%, passing the limit was not always enough;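 also: 0% = mean of negative control wells and 100% = mean of positive control wells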
# Numbers without * were called inactive; nt = no result shown.
SMILES,Sa growth 42C,Sa helicase inh
CC(C)(C)C1CCc2nc(NC(=O)c3ccc([N+](=O)[O-])cc3)sc2C1 (stereo not given),95,nt
CC1Cc2cc(C(=O)CSc3nnc(-c4ccco4)n3-c3ccccc3)ccc2N1S(C)(=O)=O (stereo not given),77,5
CCOC(=O)CC(N)=S,111,0
O=C1C(Nc2ccccc2)=C(n2nnc3ccccc32)C(=O)c2ccccc21,86,13
CCCN1CCN(CCCNC(=O)c2cc3c(-c4ccc(OC)c(OC)c4)nn(C)c3s2)CC1,131,50*
S=C(S)N1CCCC1,1.7*,-5
Cc1ccc(-c2nnc(NC(=O)c3ccc(S(=O)(=O)N4CCCC4)cc3)o2)c(C)c1,1.6*,3
COC(=O)CCS(=O)(=O)c1nc(-c2cccs2)cc(C(F)(F)F)n1,1.4*,7
C=CCc1c(CCC)nc(-c2ccccn2)[nH]c1=O,-0.3*,nt
[N-]=[N+]=c1c(=O)ccc2c(=O)c3ccccc3c(=O)c1=2,6.1*,13
Cc1sc2nc[nH]c(=O)c2c1-c1ccccc1,nt,-4
Cc1ccc(-n2sc3ccccc3c2=O)cc1,1.1*,2
CCN(CC)CCCNc1nc2cc(OC)c(OC)cc2c2nc(-c3ccccc3)nn12,104,74*
CC1(C)S[C@@H]2C(N3C(=O)[C@@H](c4ccccc4)NC3(C)C)C(=O)N2[C@H]1C(=O)O (stereo not given in full),-0.3*,nt
O=C(Nc1nnc(C2=COCCO2)o1)c1ccc(Cl)cc1,3.7*,22
CCc1ccc(C(=O)Nc2ccc(S(N)(=O)=O)cc2)cc1,94,nt
COc1ccccc1NC(=O)CC(O)(C(F)(F)F)C(F)(F)F,102,20
O=C(O)/C=C/C(=O)c1ccccc1,124,5
CC(C)=NNc1nc(Cl)c(C#N)c(Cl)c1Cl,6.4*,nt
CC(C)=CC(=O)CC(O)(c1ccccc1)c1ccccc1,89,13
COc1ccccc1-n1c(SCc2csc(NC(C)=O)n2)nnc1-c1cccs1,83,-11
N#Cc1ccc2c(c1)nc1c3cccc4cccc(c(=O)n21)c43,114,-20
COC(=O)c1ccc(COC(=O)c2cc(-c3ccco3)nc3ccccc23)cc1,71,8
Cc1cc(OCC(=O)NCc2ccco2)c(C)cc1Br,93,7
CCn1c(CNC(=O)c2cccc(C)c2)nnc1SCC(=O)N1CCc2ccccc21,88,-3
SMILES,Sa growth 42C,Sa helicase inh
Cc1ccc(C(c2c(O)ccc3ccccc23)N2CCOCC2)o1 (stereo not given),-0.6*,10
COC(=O)c1ccc2c(=O)n(-c3ccc(C)cc3)c(Nc3ccccc3)nc2c1,100,10
CCCCc1cc(=O)oc2cc(C)cc(O)c12,27,2
N#Cc1c(-c2ccccc2)c(C#N)c2sc3ccccc3n2c1=O,117,2
COC(=O)c1cccc(OCC(O)CN(C)Cc2ccc(OC(F)F)c(OC)c2)c1 (stereo not given),97,-7
CO/N=C1\CN(c2nc3c(cc2F)c(=O)c(C(=O)O)cn3C2CC2)CC1CN (stereo not given),-1.0*,nt
CCn1cc(C(=O)O)c(=O)c2cc(F)c(N3CCNCC3)nc21,59,nt
Cc1cccc(C(=O)OCc2nc3ccccc3c(=O)[nH]2)c1C,93,-14
COc1cc(OC)cc(-c2nnc(NC(=O)c3ccc(S(=O)(=O)N4COCC4(C)C)cc3)o2)c1,1.0*,9
CNC(=O)C1CC(=O)N(C2CCCCCC2)C1 (stereo not given),97,7
CC12CC3(C)CC(CC(=O)O)(C1)CC(CC(=O)O)(C2)C3,nt,-2
Cc1onc(-c2ccccc2)c1C(=O)N(Cc1ccc(N(C)C)cc1)C(C)C,106,nt
Cc1ccc(S(=O)(=O)NCCc2nnc3ccc(SCC(=O)N4CCCC4)nn23)cc1,104,1
O=C1c2ccccc2-c2nc3nonc3nc21,53,-32
c1ccc2[nH]c(SCc3ccncc3)nc2c1,113,-19
CCc1ccc[n+](OC(=O)N(CC)CC)c1,0.1*,15
CN1CCC(N(C)C2CCN(Cc3ccccc3)CC2)CC1,96,7
O=C(NC(=O)c1ccccc1O)c1cccs1,131,nt
COc1ccc(-c2[nH]c3ccccc3c2CCC(=O)O)cc1,94,7
CO/N=C(\C(=O)N[C@@H]1C(=O)N2C(C(=O)[O-])=C(C[N+]3(C)CCCC3)CS[C@H]12)c1csc(N)n1,-0.5*,nt
O=S1(=O)CC(c2ccccc2)CS(=O)(=O)C12CCCC2,108,21
CCCCC1CCC(C(=O)N2CC(C(N)=O)Oc3ccccc32)CC1 (stereo not given),125,-10
COc1ccc(Nc2cc(C)nc3ccc(OC)cc23)cc1,88,63*
CCOC(=O)C1=C(O)c2ccccc2C1=O,122,4
CS(=O)(=O)c1ccccc1-c1nnc(NC(=O)c2ccc3c(c2)OCCO3)o1,74,nt

# High-throughput results deposited in PubChem BioAssay by ICCB-Longwood Screening Facility, Harvard Medical School.
